A selection follows.
aSyn 5UTR act – Activators via SNCA 5'UTR binding, MLPCN; alpha-synuclein 5'UTR reporter, activators screen; activity score, % (tested at 7.5 µM), hits read low; 300,000 tested, 7.1% active; AID 1814; in the data active = activity score below about -60%
Hits are given with their value; – = inactive.

SMILES	aSyn 5UTR act
COc1ccc(/C(C)=N/Nc2ncc(Cl)cc2Cl)c(O)c1	-92
O=C(CN1CCCCC1)Nc1nc(-c2ccc(F)c(F)c2)cs1	-99.5
C/C(Cn1nnc([N+](=O)[O-])n1)=N\NC(=O)c1ccccc1	-73
Cn1c(-c2cc3ccccc3oc2=O)nc2ccccc21	-97
S=c1[nH]nc(COc2ccccc2)n1/N=C/C(Cl)=C/c1ccccc1	-128.5
CN(C1=C(N2CCOCC2)C(=O)c2ccccc2C1=O)c1ccccc1	–
Cc1[nH]nc2c1C(c1ccc(-c3ccc(Cl)cc3)o1)C(C#N)=C(N)O2 (configuration not stated)	-63.0
Cc1cc(C)c2sc(NNC(=O)c3ccc(S(=O)(=O)N4CCc5ccccc5C4)cc3)nc2c1	–
Cc1ccc(-c2nnc(CCC(=O)NCC3C4CC5CC(C4)CC3C5)o2)s1 (configuration not stated)	-170.2
Cc1ccc(NC(=O)c2cc(C)n(-c3ccccc3)c2C)cc1	–
COc1ccc(/C(C)=N/NC(=O)c2cccc(S(=O)(=O)N3CCCC3)c2)c(O)c1	–
CCCCN1C(=O)Cc2c1nc(N)c1c(N)nc(N(CCC)CCC)c(C#N)c21	–
O=C(Nc1nc2ccccc2[nH]1)c1ccc(F)c(S(=O)(=O)N2CCOCC2)c1	-99
CCN(CC)S(=O)(=O)c1ccc(Cl)c(C(=O)Oc2cccc(-c3cnc4ccccc4n3)c2)c1	-90
COc1ccc(OCc2cc(C(=O)N3CCCC(CO)C3)no2)c2ccccc12 (configuration not stated)	-102.3
O=C(N/N=C/c1ccc2nccnc2c1)c1ccccc1O	-150
Cn1cnc2cc(NCc3ccc(Cl)cc3)ccc21	-101
Nc1ccc(-c2nc3c(Cl)cc(N)cc3[nH]2)cc1	–
CCCc1ccc(OCc2ccc(C(=O)N/N=C/c3cccnc3)o2)cc1	-143
CC(=O)OCC(=O)Nc1ccc(N=Nc2ccccc2)cc1	-142.9
CCCc1cc(C(=O)Nc2cc(C)ccc2O)no1	-250
CCC(C)N1C(=O)S/C(=C/c2ccc(N3CCOCC3)cc2C)C1=O (configuration not stated)	-166.7
Cn1/c(=N\NC(=O)c2ccccc2Cl)sc2ccccc21	-89
COc1ccc(COc2ccsc2C(=O)Nc2ccc(Cl)c(Cl)c2)cc1	-68
O=C(CSCc1cccc(Br)c1)N1CCOCC1	-67
SMILES	aSyn 5UTR act
CCOc1ccc(-c2nc(-c3ccncc3)no2)cc1OCC	-95
Fc1ccc(-c2nc3c(Cl)cc(C(F)(F)F)cn3c2Cl)cc1	-111
CCCCC(=O)Nc1nc2ccc(C(=O)OC)cc2s1	-113.8
O=C(NNC(=O)c1ccc(-c2ccccc2)cc1)c1ccccc1	-64
CSc1cccc(NC(=O)c2cnn3ccccc23)c1	-100
CN(C)/C=C(\C#N)C(=O)N/N=C/c1ccc(Cl)cc1	-66
O=C(CSc1ncnc2c1oc1ccccc12)c1cccs1	-125
CCC(CC)C(=O)Nc1ccc(Nc2ccccc2)cc1	-100
COc1ccc(OCc2cc(C(=O)N(C)Cc3cnccn3)no2)c(Cl)c1	-71
CN(C)c1ccc(/C=C2\CCCCC2=O)cc1	-104
C=CCSc1n[nH]c(-c2ccccc2)n1	-100
COc1cc(C(=O)OCC(=O)Nc2cc(C)on2)ccc1OCc1ccccc1Cl	-111.3
Brc1c(CSc2nc3ccccc3s2)nc2ncccn12	-109.6
O=C(/C=C/c1cccc(F)c1)c1ccc(N2CCOCC2)cc1	-80
COCc1nc2oc3ccccc3c(=O)c2cc1C(=O)OC	-88.8
O=C(Nc1ccc2c(c1)OCCO2)c1cc(F)c(F)cc1Cl	-195
Cc1cccc(NC(=O)Nc2ccc3c(c2)CCC3)c1	-116
O=C(NCc1cccs1)c1noc2c1CCCCC2	-144
CCN(CC)c1ccc(/C=C(/C#N)c2nc3ccccc3[nH]2)c(OC(C)C)c1	-211.1
O=C(Nc1ccccn1)c1cc2ccccc2cc1O	-104
CC(C)(C)n1cnc2cc(NC(=O)c3ccccc3)ccc21	-136.6
CCc1ccc(NC(=O)C(=O)NCc2ccccn2)cc1	-144.3
Cc1ccc2nc(COc3ccc(Cl)cc3)cc(=O)n2c1	-108.5
O=C(CNC(=O)c1cccs1)N/N=C/c1ccco1	-125
Cc1sc2ncnc(NCC(O)c3ccccc3)c2c1C (configuration not stated)	-104
SMILES	aSyn 5UTR act
COC(=O)Nc1nnc(-c2ccc(OC)cc2)s1	-76.2
COc1ccc(OCCOC(=O)c2cccs2)cc1	-66
COc1ccc(/C=C/c2nc(N)nc(-c3ccccc3O)n2)cc1	-116.2
CCCOc1ccc(NC(=O)C2CC(=O)N/C(=N/N=C(C)/C=C/c3ccc(N(C)C)cc3)S2)cc1 (configuration not stated)	-79
CCOc1ccccc1CNS(=O)(=O)c1ccc(-c2cnc(C3CC3)o2)cc1	–
Cc1cc(Cl)c2oc(C(=O)N(C)C3CCOC3)c(C)c2c1 (configuration not stated)	-107.6
CSc1ccccc1OCc1cc(C(=O)N2CCCC(C)C2)no1 (configuration not stated)	-134.3
CCSc1ncc(/C=N/Nc2ccc(Cl)cc2)n1C	-180.5
N#Cc1c(NC(=O)CCCC(=O)O)sc2c1CCCCC2	–
O=C(/C(C=Nc1ccc(Br)cc1)=C(/O)c1ccco1)C(F)(F)F	-175
COc1ccc(-c2noc(Cc3ccccc3OC)n2)cc1	-64
CCCn1cnc2cc(NCc3cccs3)ccc21	-161.1
Cc1ccc2nc(N3C(=O)C(O)=C(C(=O)c4ccco4)C3c3ccc(C)o3)sc2c1 (configuration not stated)	-82
Cc1ccc(NC(=O)Nc2ccc(F)cc2)cc1Cl	-130.4
CCC(=O)N1CCc2nc(-c3ccccc3)sc2C1	-179
CCC(C)c1ccc(NC(=O)Nc2cccnc2)cc1 (configuration not stated)	-155
Cc1ccc(Oc2ccc(/C=N/O)cn2)cc1	-83
N/C(=N\OC(=O)COc1ccccc1)c1ccc(Cl)cc1	-67.1
Cc1ccsc1/C=N/N1CCN(c2ccccn2)CC1	-94
O=C(Nc1nc(-c2ccco2)cs1)c1ccccc1	-180.6
CCN(CC)c1ccc(C(=O)OCc2cc(=O)oc3cc(O)ccc23)cc1	–
CC(Sc1nnc(NCc2ccccc2)s1)C(=O)Nc1ccc2c(c1)C(=O)c1ccccc1C2=O (configuration not stated)	-165.0
O=C(Nc1ccc(N2CCCCC2)cc1)C(Cl)c1ccccc1 (configuration not stated)	-235.9
COC(=O)c1ccc(CO/N=C2\CCCc3nonc32)cc1	-122.1
COC(=O)COc1ccc(Cl)cc1C1Nc2ccccc2C(=O)N1c1ccc(OC)cc1 (configuration not stated)	-88.4
SMILES	aSyn 5UTR act
CCCC(=O)Nc1ccc(NC(=O)c2ccccc2Cl)nc1	-76.1
O=C(NNc1c2ccccc2nc2ccccc12)c1ccc(Cl)cc1	-80
CCOc1ccc(OCc2ccc(C(=O)N(CC)CC)cc2)cc1	-155.3
CCCOC(=O)c1ccc(NC(=O)/C=C/c2cccs2)cc1	-209
Cc1ccc(OCc2nc(-c3ccccn3)no2)cc1	-64
CN(C)C(/C=C/Nc1ccc(F)cc1)=C(C#N)C#N	-63.2
N#CC(C#N)=C(Nc1ccc(F)cc1)SCc1cccc(Br)c1	–
O=C(Nc1ccc(N2CCOCC2)c2nonc12)C1CCCC1	-142
Cc1cc([N+](=O)[O-])ccc1-c1ccc(C2Nc3ccccc3C(=O)N2O)o1 (configuration not stated)	–
CC(=O)Oc1ccc(C(=O)Cc2ccc3ccccc3n2)c(O)c1C	-143
O=C(N/N=C\c1ccc(Oc2ccccc2)cc1)c1csnn1	-95.9
Cc1ccc2c(c1)COc1c3ccc(C(=O)NC(C)C)cc3nn1-2	-204
O=C(CCNS(=O)(=O)c1cccs1)N1CCCCCC1	-102
CC(/C=C/c1ccc(N(C)C)cc1)=N\N=C1\NC(=O)CC(C(=O)Nc2ccccc2)S1 (configuration not stated)	-73

From PubChem
